In the library only some 2.8% were active in any assay of this set; here they are far more common.
SENP7 inh: inhibitors of human SENP7 protease; inhibition, % at 5 µM; recombinant SENP7, Z-RLRGG-aminoluciferin luminescence, 40 min; actives 1.5% (n = 330,000);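 active = inhibition above about 50% at the single test dose, limit read from the data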;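 note: plate controls were DMSO with enzyme for no effect and no enzyme buffer wells for full effect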
Target sequence (Q9BQF6 706-1050 limits assumed): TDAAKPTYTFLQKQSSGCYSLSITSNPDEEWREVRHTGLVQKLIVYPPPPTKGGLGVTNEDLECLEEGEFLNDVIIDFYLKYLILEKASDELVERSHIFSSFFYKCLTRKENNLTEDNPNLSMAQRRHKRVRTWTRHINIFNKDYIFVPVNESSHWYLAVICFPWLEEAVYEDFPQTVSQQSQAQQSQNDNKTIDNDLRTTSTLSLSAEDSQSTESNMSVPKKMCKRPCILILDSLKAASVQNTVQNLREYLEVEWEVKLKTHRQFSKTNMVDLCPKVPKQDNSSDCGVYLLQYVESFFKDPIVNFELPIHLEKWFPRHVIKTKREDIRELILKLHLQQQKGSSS
SENP8 block-1: SENP8 protease inhibition. Q96LD8. purified SENP8, Z-RLRGG-aminoluciferin cleavage, luminescence. inhibition, % at 10 µM. actives 1.2% (n = 330,000). AID 2540; in the data active = inhibition above about 50%
Target sequence (Q96LD8 whole entry, looked up): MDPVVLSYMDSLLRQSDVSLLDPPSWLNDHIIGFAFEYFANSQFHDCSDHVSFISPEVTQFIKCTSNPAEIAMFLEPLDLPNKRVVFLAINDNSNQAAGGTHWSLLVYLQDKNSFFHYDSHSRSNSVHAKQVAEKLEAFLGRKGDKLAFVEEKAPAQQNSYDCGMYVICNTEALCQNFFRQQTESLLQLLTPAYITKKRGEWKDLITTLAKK
Platelet DG rel: modulates dense granule release in human platelets; human platelet-rich plasma, SFLLRN dense granule ATP release, luminescence; inhibition, %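 (compounds screened at 7.5 µM in platelet-rich plasma)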; actives 0.22% (n = 300,000); AID 1663;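 active = mean replicate score, as percent of positive control, at or above 50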
SENP6 block: SENP6 protease inhibition | Q9GZR1 | Recombinant SENP6 catalytic domain, aminoluciferin luminescence | inhibition, % at 10 µM | actives 1.8% (n = 330,000);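 active = inhibition above about 50% at the single tested dose, limit read from the data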;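 note: plate controls were DMSO wells with enzyme for no effect and DMSO wells lacking enzyme for full effect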
HSP90 refold inh: blocks HSP90-mediated luciferase refolding in reticulocyte lysate | Rabbit reticulocyte lysate, luciferase refolding luminescence, 3 h | inhibition, % at 5.6 µM | actives 0.91% (n = 290,000);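 active = inhibition above the screen-wide mean plus 3 SD, computed separately per campaign, cut at about 16% in these data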;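 note: 0% = DMSO wells and 100% = 60 µM geldanamycin wells; inhibitors lower the luminescence because luciferase stays unfolded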
SENP8 block-2: inhibitors of human SENP8 protease | Q96LD8 | recombinant SENP8, Nedd8 substrate fluorescence | inhibition, % at 20 µM | actives 0.64% (n = 360,000) | AID 602440; in the data active = inhibition mostly above about 40%, no sharp cut-off; inactive = mostly below about 27%
SENP8 conf: confirmation of human SENP8 protease inhibitors | inhibition, % at 12.5 µM | Recombinant SENP8, Z-RLRGG-aminoluciferin luminescence, 60 min | AID 488912 | shares compounds with SENP7 inh | actives 40% (n = 6,200);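 active = mean inhibition across replicates above about 50%, limit read from the data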
SENP6 conf: human SENP6 inhibition, confirmed; AID 488915; inhibition, % at 12.5 µM; actives 58% (n = 6,200); shares compounds with SENP7 inh; recombinant SENP6, Z-RLRGG-aminoluciferin luminescence
SENP7 conf: human SENP7 inhibition, confirmed. inhibition, % at 12.5 µM. shares compounds with SENP7 inh. recombinant SENP7, Z-RLRGG-aminoluciferin luminescence, 40 min. AID 488917. actives 69% (n = 6,200)
Casp3 SENP sel: caspase-3 inhibition (SENP selectivity assay). inhibition, % at 12.5 µM. actives 60% (n = 6,200). AID 488918. purified caspase-3, Z-DEVD-aminoluciferin luminescence, 60 min. shares compounds with SENP7 inh;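 active = mean inhibition above about 50%, limit read from the data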;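 note: plate controls were enzyme with DMSO for no effect and wells without caspase-3 for full effect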
SENP luc ctr: luminescence interference (SENP counter-screen); shares compounds with SENP7 inh; Pre-incubated SENP8/Z-RLRGG-aminoluciferin, luciferase luminescence interference; inhibition, % at 12.5 µM; actives 39% (n = 6,200); AID 488919;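 active = mean inhibition above about 50% when retested at one dose, limit read from the data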;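 note: plate controls were DMSO wells with completed reaction for no effect and substrate without enzyme for full effect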
An asterisk follows results filed as active.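 Rule for the calls, unless noted: active = mean inhibition above about 50% in the one-dose retest (limit read from the data); inactive = the rest.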

For CC(C)CCNC(=O)c1c(N)n(CC2CCCO2)c2nc3ccccc3nc12 (stereo unspecified) the results were SENP7 inh 74*, SENP8 block-1 79*, Platelet DG rel -4, SENP6 block 82*, HSP90 refold inh 3, SENP8 block-2 -258, SENP8 conf 17, SENP6 conf 48, SENP7 conf 35, Casp3 SENP sel 4 and SENP luc ctr 5.
O=C(O)Cn1cc(C(=O)c2ccccc2F)c2ccccc21 was read as SENP7 inh -4, SENP8 block-1 5, Platelet DG rel -3, SENP6 block 16, HSP90 refold inh -5 and SENP8 block-2 12.
For CCC(C)NC(=O)c1c(N)n(CC2CCCO2)c2nc3ccccc3nc12 (stereo unspecified) the results were SENP7 inh 72*, SENP8 block-1 83*, Platelet DG rel 3, SENP6 block 88*, HSP90 refold inh 8, SENP8 block-2 -270, SENP8 conf 7, SENP6 conf 41, SENP7 conf 34, Casp3 SENP sel 9 and SENP luc ctr 6.
Screening CCOC(=O)c1cccc(NC(=O)c2c(O)[nH]c(=O)[nH]c2=O)c1 returned SENP7 inh 51*, SENP8 block-1 27, Platelet DG rel 12, SENP6 block 58*, SENP8 block-2 7, SENP8 conf 48, SENP6 conf 41, SENP7 conf 81*, Casp3 SENP sel 73* and SENP luc ctr 45.
For CC(C)(C)n1nnnc1C(C1CC1)N1CCC2(CC1)C(=O)NCN2c1ccccc1 (stereo unspecified) the results were SENP8 block-2 12.
Screening Cn1c(O)c(C=Nc2ccc(Br)cc2)c(=O)n(C)c1=O returned SENP7 inh 26, SENP8 block-1 50*, Platelet DG rel 8, SENP6 block 59*, HSP90 refold inh 6, SENP8 block-2 -157, SENP8 conf 2, SENP6 conf 3, SENP7 conf 14, Casp3 SENP sel 0 and SENP luc ctr 4.
Screening CNC(=O)Oc1ccc(-c2cn3cc(Cl)ccc3n2)cc1 returned SENP7 inh 67*, SENP8 block-1 64*, Platelet DG rel 8, SENP6 block 78*, HSP90 refold inh 11, SENP8 block-2 -333, SENP8 conf 37, SENP6 conf 37, SENP7 conf 75*, Casp3 SENP sel 72* and SENP luc ctr 21.
CCC(C)NC(=O)c1c(N)n(CCCOC)c2nc3ccccc3nc12 (stereo unspecified) was read as SENP7 inh 90*, SENP8 block-1 92*, Platelet DG rel -1, SENP6 block 86*, HSP90 refold inh 10, SENP8 block-2 -265, SENP8 conf 40, SENP6 conf 83*, SENP7 conf 74*, Casp3 SENP sel 16 and SENP luc ctr 18.
`CCOC(=O)C1(CCc2ccccc2)CCN(Cc2ccc3c(c2)OCCO3)CC1` gave SENP7 inh 9, SENP8 block-1 -8, Platelet DG rel 5, SENP6 block 70*, HSP90 refold inh 1, SENP8 block-2 16, SENP8 conf 10, SENP6 conf 1, SENP7 conf -4, Casp3 SENP sel 3 and SENP luc ctr -2.
`CCOP(=O)(OCC)c1cc(C)c(O)c(C(C)(C)C)c1` gave SENP7 inh -8, SENP8 block-1 0, Platelet DG rel -3, SENP6 block 18, HSP90 refold inh -3 and SENP8 block-2 1.
`COCCCn1c(N)c(C(=O)Nc2sc3c(c2C(=O)OC)CCCC3)c2nc3ccccc3nc21` gave SENP7 inh 71*, SENP8 block-1 89*, Platelet DG rel -16, SENP6 block 91*, HSP90 refold inh 5, SENP8 block-2 -269, SENP8 conf 1, SENP6 conf 7, SENP7 conf 16, Casp3 SENP sel 7 and SENP luc ctr 3.
Screening COc1ccc(OC)c(N2C(=O)NC(=O)/C(=C\c3ccc([N+](=O)[O-])s3)C2=O)c1 returned SENP7 inh 0, SENP8 block-1 10, Platelet DG rel -3, SENP6 block 51*, HSP90 refold inh 3, SENP8 block-2 48*, SENP8 conf 14, SENP6 conf 33, SENP7 conf 14, Casp3 SENP sel 6 and SENP luc ctr 4.
`NC1=NC(=O)N2CC12` (stereo unspecified) gave SENP8 block-2 14.
Screening O=P1(NCCCn2cc[n+](Cc3nc4ccccc4[nH]3)c2)C=C(c2ccccc2)OC(c2ccccc2)=C1 returned SENP7 inh 5, SENP8 block-1 -6, Platelet DG rel -1, SENP6 block -20, HSP90 refold inh 4 and SENP8 block-2 4.
Screening CC(=O)C1C(N2CC2)CC2C3CCC4=CC(=O)CCC4(C)C3CCC21C (stereo unspecified) returned SENP8 block-2 21.
c1nc2nc3c(c(N4CCNCC4)n2n1)CCCC3 was read as SENP7 inh -8, SENP8 block-1 -9, Platelet DG rel -2, SENP6 block -17 and HSP90 refold inh -1.
`O=c1[nH]c(=S)[nH]c(O)c1N=Nc1ccc(OC(F)F)cc1` gave SENP7 inh 93*, SENP8 block-1 92*, Platelet DG rel 9, SENP6 block 94*, HSP90 refold inh 0, SENP8 block-2 27, SENP8 conf 91*, SENP6 conf 92*, SENP7 conf 88*, Casp3 SENP sel 96* and SENP luc ctr 44.
For CCC(C)NC(=O)c1c(N)n(Cc2ccc3c(c2)OCO3)c2nc3ccccc3nc12 (stereo unspecified) the results were SENP7 inh 68*, SENP8 block-1 92*, Platelet DG rel 6, SENP6 block 90*, HSP90 refold inh -1, SENP8 block-2 inactive, SENP8 conf 2, SENP6 conf 11, SENP7 conf 11, Casp3 SENP sel -3 and SENP luc ctr 3.

From PubChem
